According to PubChem BioAssay:

Test: JC-1 mitochondrial potential readout, lung cancer cells – cell-based, A549, JC-1 fluorescence, basal, 24 h, 100 nL, profiling panel (AID 1138);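 also: A549 lung adenocarcinoma cells under basal conditions with no added stimulus; test concentration not given here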
Details: higher = more signal

Compared with O=C1[C@H]2[C@H]3[C@H](O)[C@H](O)CC(=NOC[C@@H](O)COCc4ccco4)[C@@H]3CC[C@H]2C(=O)N1C[C@@H]1CCCO1, O=C1[C@H]2[C@H]3[C@H](O)[C@H](O)CC(=NOC[C@@H](O)COCc4ccco4)[C@H]3CC[C@H]2C(=O)N1C[C@@H]1CCCO1 is lower in z-score: -0.00687 for the first, -0.644 for the second.

Compared with CC(C)=NOC[C@@H](C)[C@H](OCc1ccccc1)C(C)C, COC(=O)CC=C[C@@H](C)[C@@H](C=NO[C@H](C)c1cn([C@H](CO)Cc2ccccc2)nn1)NS(=O)(=O)c1ccc(C)cc1 is higher in z-score: -0.375 for the first, -0.248 for the second.

Compared with C=CC[C@@H]1C=C[C@H](ON=C(C)CCN2CCc3nc(-c4ccccc4)c(-c4ccccc4)cc3C2)[C@@H](CO)O1, CC(CCN1CCc2nc(-c3ccccc3)c(-c3ccccc3)cc2C1)=NOC[C@@H](O)COCc1ccco1 is lower in z-score: 2.3 for the first, 2 for the second.

First: CC(=O)OC[C@H]1OC(ON=CC[C@@H]2C=C[C@H](OC(C)=O)[C@@H](COC(C)=O)O2)[C@H](OC(C)=O)[C@@H](OC(C)=O)[C@@H]1OC(C)=O (some centres not stated)
Second: COC(=O)CC=C[C@@H](C)[C@@H](C=NO[C@@H]1O[C@H](COC(C)=O)[C@@H](OC(C)=O)[C@H](OC(C)=O)[C@H]1OC(C)=O)OC
The z-score of the first is lower: -0.99 for the first, -0.361 for the second.

Compared with CON=CC[C@@H]1C=C[C@H](OC(C)=O)[C@@H](COC(C)=O)O1, COC(=O)CC=C[C@@H](C)[C@@H](C=NOCC[C@@H]1C=C[C@H](OC(C)=O)[C@@H](COC(C)=O)O1)OC is higher in z-score: 0.296 for the first, 0.493 for the second.

Compared with CCOC(=O)[C@H](CC(C)C)NC(=O)CCC1CC(OC(=O)NCc2cccc3ccccc23)CC2(CCCC(COC(=O)NCC3CCCCC3)O2)O1 (some centres not stated), CCOC(=O)[C@H](CC(C)C)NC(=O)CCC1CC(OC(=O)NCc2cccc3ccccc23)CC2(CCCC(COC(=O)NCCCN3CCCC3=O)O2)O1 (some centres not stated) is higher in z-score: -1.07 for the first, -0.754 for the second.

Compared with COc1cccc([C@H]2Oc3ccc(OC)cc3C(=NO[C@H](C)c3cn([C@H](CO)Cc4ccccc4)nn3)[C@@H]2O)c1, O=C1[C@H]2[C@H]3[C@H](O)[C@H](O)CC(=NOCc4ccccc4)[C@H]3CC[C@H]2C(=O)N1Cc1ccc2c(c1)OCO2 is higher in z-score: -0.685 for the first, -0.626 for the second.

First: CCOC(=O)[C@H](Cc1ccccc1)NC(=O)CCC1CC(OC(=O)NCCc2ccc(F)cc2)CC2(CCCC(COC(=O)NCCCN3CCCC3=O)O2)O1 (some centres not stated)
Second: CCOC(=O)[C@H](CC(C)C)NC(=O)CCC1CC(OC(=O)NCCc2ccc(F)cc2)CC2(CCCC(COC(=O)NCCOc3ccccc3)O2)O1 (some centres not stated)
The z-score of the first is higher: 0.837 for the first, 0.0542 for the second.

Going from COC(=O)[C@H](C)NC(=O)CCC1CC(OC(=O)NCCc2ccc(F)cc2)CC2(CCCC(COC(=O)NCCC(C)C)O2)O1 (some centres not stated) to CCOC(=O)[C@H](CC(C)C)NC(=O)CCC1CC(OC(=O)NCc2cccc3ccccc23)CC2(CCCC(COC(=O)NCCc3ccc(Cl)cc3)O2)O1 (some centres not stated), the z-score falls from 2.09 to 0.31.

Compared with O=C1C=C[C@@H](O)[C@@H]2[C@@H]3C(=O)N(c4ccc(F)cc4F)C(=O)[C@@H]3CC[C@@H]12, CC(C)CON=C1C[C@@H](O)[C@@H](O)[C@@H]2[C@@H]3C(=O)N(c4ccc(F)cc4F)C(=O)[C@@H]3CC[C@H]12 is lower in z-score: 0.784 for the first, -0.229 for the second.

Going from CO[C@H]1COC(=O)CC=C[C@@H](C)[C@H](NS(=O)(=O)c2ccc(C)cc2)COC(=O)CCC[C@@H]1C to CO[C@H]1COC(=O)CCC[C@@H](C)[C@H](OC)COC(=O)[C@@H]2CCCN2C(=O)CC=C[C@@H]1C, the z-score rises from -1.07 to -0.738.

Going from CC(=O)OC[C@H]1O[C@@H](ON=C(C)CCN2CCCc3nc(C)c(C)cc32)[C@H](OC(C)=O)[C@@H](OC(C)=O)[C@@H]1OC(C)=O to CCOC(=O)[C@H](CC(C)C)NC(=O)CCC1CC(OC(=O)NCc2ccc3c(c2)OCO3)CC2(CCCC(COC(=O)NCCCN3CCCC3=O)O2)O1 (some centres not stated), the z-score rises from -1.13 to 1.26.

Compared with CCOC(=O)CCN1C(=O)[C@H]2[C@H]3[C@H](O)[C@H](O)CC(=NNC(=O)OCc4ccccc4)[C@@H]3CC[C@H]2C1=O, O=C(NN=C1C[C@@H](O)[C@@H](O)[C@@H]2[C@@H]3C(=O)N(Cc4ccccc4)C(=O)[C@@H]3CC[C@@H]12)OCc1ccccc1 is lower in z-score: 0.319 for the first, 0.257 for the second.

Compared with CC=CC1=C(CO)C(=O)[C@@H]2O[C@@H]2C1=O, CC(=O)OC[C@H]1O[C@H](C#Cc2ccccc2)C=C[C@@H]1OC(C)=O is higher in z-score: -1.06 for the first, 0.277 for the second.

First: CCOC(=O)[C@H](CC(C)C)NC(=O)CCC1CC(OC(=O)NCc2ccc3c(c2)OCO3)CC2(CCCC(COC(=O)NCc3cccc(C(F)(F)F)c3)O2)O1 (some centres not stated)
Second: CCC1=NOC(CCC2CC(OC(=O)NCc3cccc4c3OCO4)CC3(CCCC(COC(=O)NCCc4ccccc4OC)O3)O2)C1 (configuration not stated)
The z-score of the first is lower: -0.326 for the first, 1.41 for the second.

Compared with CO[C@@H]1COC(=O)CC=C[C@@H](C)[C@@H]2C=C[C@H](O)[C@@H](COC(=O)CC=C[C@H]1C)O2, C=CC[C@@H]1C=C[C@H](ON=C2[C@H]3CCn4c(=O)n(-c5ccccc5)c(=O)n4[C@H]3[C@H](O)[C@@H]3O[C@H]23)[C@@H](CO)O1 is lower in z-score: 1.81 for the first, -0.544 for the second.

First: C[C@H]1CC[C@H]2C(=O)O[C@H](COc3ccc(C(C)(C)C)cc3)CN2[C@@H]1c1ccc(Br)cc1
Second: CC(C)=CCCC(C)=CCON=C1C[C@@H](O)[C@@H](O)[C@@H]2[C@@H]3C(=O)N(c4cccc(Oc5ccccc5)c4)C(=O)[C@@H]3CC[C@@H]12
The z-score of the first is higher: 0.972 for the first, -0.82 for the second.

First: O=C1[C@H]2[C@H]3[C@H](O)[C@H](O)CC(=NOCc4ccccc4)[C@@H]3CC[C@H]2C(=O)N1C[C@@H]1CCCO1
Second: C#CCCCON=C1C[C@@H](O)[C@@H](O)[C@@H]2[C@@H]3C(=O)N(CC)C(=O)[C@@H]3CC[C@@H]12
The z-score of the first is lower: -0.485 for the first, -0.39 for the second.

Compound CC(CCN1CCc2nc(-c3ccccc3)c(-c3ccccc3)cc2C1)=NOC[C@@H](O)[C@H]1O[C@@H]2OC(C)(C)O[C@@H]2[C@H]1O has a z-score of 2.07.
